Drawing on PubChem BioAssay AID686978 (National Center for Advancing Translational Sciences (NCATS), 2013), this text covers Potency for 28 molecules.

Structures are written as SMILES. About 64,000 (15%) of roughly 420,000 compounds were called active. Not shown: some 27% with an inconclusive outcome. Calls follow the shape of the dose curve; as a rule, active = well fitted inhibition curve with a large enough effect; inconclusive = small, poorly fitted or top-dose-only effect; inactive = flat fitted curve, though single readings scatter. Not all results are given here. A call without a number means that no potency is given here.
Potency is read from the fitted curve at half-maximal effect.

The assay in a line: qHTS for Inhibitors of human tyrosyl-DNA phosphodiesterase 1 (TDP1): qHTS in cells in absence of CPT. Also: nearly all actives have a fitted effect of over 55% in size. The note with it: DT40 Tdp1-/- hTDP1 cells, no CPT, ATP luminescence, 48 h; activity change, negative = growth inhibition: at 46.2 µM (top of the series). The method in brief:
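Luminescent ATP content (CellTiter-Glo) served as the growth readout. Knockout chicken DT40 cells expressing human TDP1 were exposed to compounds without camptothecin for a minimum 48 hr at 37 °C.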
In general terms: qHTS replaces the single test concentration by a dilution series.
In the case of `O=C(O)CC(c1ccccc1)n1cnnn1` (stereo not drawn), the Potency result was “inactive”.
For `Cc1ccc(C(=O)OCC(=O)Nc2ccc(Cl)cn2)cc1S(=O)(=O)N1CCOCC1` the value was “inactive”; for `CC[C@@]1(C(=O)OC)N[C@H](CN(C)C(C)=O)[C@@H]2C(=O)N(C)C(=O)[C@@H]21`, “inactive”; for `N#CCC(=O)NC1CCC(CC2CCC(NC(=O)CC#N)CC2)CC1` (stereo not drawn), “inactive”.
In the case of `COc1ccc(C(=O)NN2C(=O)C3C(c4ccccc4)C=CC(c4ccccc4)C3C2=O)cc1` (stereo not drawn), the Potency entry was “inactive”.
For `CC(C)OCCCNC(=O)C1CC(=O)N(C2CCCCCCC2)C1` (stereo not drawn) the value was “inactive”; for `O=C(C1CCCN(S(=O)(=O)c2cccc3nonc23)C1)N1CCN(c2ccccc2F)CC1` (stereo not drawn), 18.4 µM (active); for `C=C(C)CNC(=S)N/N=C/c1ccccc1OCC(=O)O`, “inactive”.
For `Cc1cc(Nc2ccccc2)nc(N)n1` the value was “inactive”; for `O=C(NN1C(=O)C2C3C=CC(O3)C2C1=O)c1ccccc1` (stereo not drawn), “inactive”; for `CCc1ccc(NC(=O)C2CCCN2S(=O)(=O)c2ccc3nc(-c4ccccc4)[nH]c3c2)cc1` (stereo not drawn), 23.1 µM (active).
For `Cc1ccc2sc(NNC(=O)c3ccc4c(c3)OCCO4)nc2c1C` the value was “inactive”.
Consider `O=C(CSc1nnc(-c2ccncc2)o1)NCc1ccc(Cl)cc1`, for which the Potency result is “inactive”.
Turning to `COc1ccc(Br)cc1C(=O)NC(=S)Nc1cc(-c2nc3ccccc3[nH]2)ccc1C`, the Potency is 14.6 µM (active).
On to `CCOc1ccc(/C=N/NC(N)=S)cc1`, for which the Potency was 16.4 µM (active).
Consider `CCn1c(-c2ccoc2C)n[nH]c1=S`, for which the Potency result was “inactive”.
On to `COc1ccc2[nH]c3c(C)c4cc[n+](C)cc4c(C)c3c2c1`, for which the Potency was 0.259 µM (active).
Then `O=C(C1CCN(S(=O)(=O)c2cnc[nH]2)CC1)N1CCN(Cc2ccc3c(c2)OCO3)CC1`, with 20.6 µM (active); and `Cc1cccc(OCc2nnc(SCC(=O)N3CCN(C(=O)c4ccco4)CC3)n2C)c1C`, with “inactive”; and `COc1ccc(S(=O)(=O)N2CCC(C(=O)NCc3ccco3)CC2)cc1C`, with “inactive”.
Turning to `O=C1c2ccccc2C(=O)C1c1ccccc1`, the Potency result is “inactive”.
For `O=C(NCc1ccc(F)cc1)C1CCC(CNc2c(N3CCOCC3)c(=O)c2=O)CC1` (stereo not drawn) the value was “inactive”; for `CN(C)c1ccc(/C=N/Nc2cc(N3CCOCC3)nc(N3CCOCC3)n2)cc1`, “inactive”.
Then `Cc1cccc(C)c1NC(=O)CNC(=O)c1ccc(N2CCOCC2)c([N+](=O)[O-])c1`, with “inactive”; and `Cn1cnnc1SCC(=O)NNC(=O)COc1ccc(Br)cc1`, with “inactive”.
For `Cc1ccc(C(=O)NCCNC(=O)c2cnccn2)cc1` the value was “inactive”.
`O=C(NCCN1CCOC1=O)C1CCC(=O)N(CCc2ccc(Cl)cc2)C1` (stereo not drawn): the Potency entry is “inactive”.
For `COc1ccc(N(CCC#N)S(=O)(=O)c2ccc(Cl)cc2)cc1` the value was “inactive”.
